Experimental findings from PubChem BioAssay (NCATS) are described below.

Inconclusive results are not listed. A call without a number means that no potency is given here. Calls of active or inactive are those of the source. Calls come from the whole dose curve; as a rule, active = well fitted inhibition curve with a large enough effect; inconclusive = small, poorly fitted or top-dose-only effect; inactive = no such curve, though single readings can be large or run the other way.
Potency is the fitted concentration of half-maximal effect.

A short description of the experiment: qHTS assay for measurement of the activity of small molecule inhibitors on Zika virus induced Caspase-3 activity in human iPSC derived neural progenitor cells (hNPCs) (AID 1224857). Note: nearly all actives have a fitted effect of over 65% in size. To be noted: hNPCs ZIKV-induced caspase-3/7, Caspase-Glo luminescence, 6 h; series mostly up to 45.7 µM. An outline of the steps: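 Zika virus (2 FFU/cell) infection of human iPSC-derived NPCs, 6 h, following 1 h compound preincubation. Read-out: Caspase-Glo 3/7 luminescence.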
Background: In qHTS, concentration-response curves come from the screen itself.
As to `CCCN(CCc1cccs1)[C@H]1CCc2c(O)cccc2C1`, the Potency result was “inactive”. Turning to `CCN(CC)CCNC(=O)c1cc(Br)c(N)cc1OC`, the Potency entry was “inactive”.

For `CCc1ccc(C(=O)C(C)CN2CCCCC2)cc1` (stereo unspecified), the Potency result was “inactive”.

For the molecule `CCCCCCCCNC(C)C(O)c1ccc(SC(C)C)cc1` (stereo unspecified), the Potency entry is “inactive”. Under `COc1cc(C)nc(-n2nc(C)cc2OC)n1` stands “inactive”; under `O=C(O)Cc1csc(-c2ccc(Cl)cc2)n1`, “inactive”; under `CCOc1ccccc1OCCN[C@H](C)Cc1ccc(OC)c(S(N)(=O)=O)c1`, “inactive”. As to `COc1ccc(S(=O)(=O)N2c3ccc(Cl)cc3[C@@](O)(c3ccccc3Cl)[C@H]2C(=O)N2CCC[C@@H]2C(N)=O)cc1OC`, the Potency entry is “inactive”. On to `CC(=O)O[C@]1(C(C)=O)CC[C@H]2[C@@H]3C=C(Cl)C4=CC(=O)CC[C@]4(C)[C@H]3CC[C@@]21C`, for which the Potency result is “inactive”. Under `Cc1ccc(O)c([C@H](CCN(C(C)C)C(C)C)c2ccccc2)c1` stands “inactive”.

In the case of `Nc1nc(N)c(-c2ccccc2)s1`, the Potency entry was “inactive”.

For `Oc1ccccc1C=NCc1ccccc1`, the Potency result is “inactive”. In the case of `COc1ccc(C(=O)c2ccccc2O)c(O)c1`, the Potency result is “inactive”. Under `CN(CCCN1c2ccccc2CCc2ccccc21)CC(=O)c1ccc(Cl)cc1` stands “inactive”; under `CCNC(=O)NCc1cccc(Cl)c1`, “inactive”; under `CO[C@H]1C=CO[C@@]2(C)Oc3c(C)c(O)c4c(O)c(c(/C=N/N5CCN(C)CC5)c(O)c4c3C2=O)NC(=O)/C(C)=C\C=C[C@H](C)[C@H](O)[C@@H](C)[C@@H](O)[C@@H](C)[C@H](OC(C)=O)[C@@H]1C`, “inactive”. Under `CC(C)(Cc1c[nH]c2ccccc12)NCC(O)COc1ccccc1C#N` (stereo unspecified) stands “inactive”. On to `OCc1ccccn1`, for which the Potency entry was “inactive”. On to `NC(=O)C1(N2CCCCC2)CCN(CCCC(=O)c2ccc(F)cc2)CC1`, for which the Potency entry is “inactive”. In the case of `CC(O)Cn1cnc2c1c(=O)n(C)c(=O)n2C` (stereo unspecified), the Potency result is “inactive”. In the case of `O=[N+]([O-])c1ccc(/C=N\O)o1`, the Potency entry was “inactive”. Turning to `O=C(Nc1ncc([N+](=O)[O-])s1)c1cccs1`, the Potency result was “inactive”. Under `CCCCCCCCCCCCCCC[C@H](O)[C@@H](N)CO` stands “inactive”; under `CN1CCC[C@@H]1CCO[C@](C)(c1ccccc1)c1ccc(Cl)cc1`, “inactive”; under `Cc1cc2c(OCC(CNC(C)(C)C)OC(=O)c3ccccc3)cccc2[nH]1` (stereo unspecified), “inactive”. `Cc1ncc(CO)c(C=O)c1O`: the Potency result is “inactive”. Under `COc1ccccc1N1CCN(CCCCNC(=O)c2ccc(-c3ccc(C(C)=O)cc3)cc2)CC1` stands “inactive”; under `OCCOCCN1CCN(C2=Nc3ccccc3Sc3ccccc32)CC1`, “inactive”; under `COc1ccc(CN(CCN(C)C)c2ncccn2)cc1`, “inactive”.

As for `CC(=O)N[C@@H](CCC(=O)O)C(=O)O`, the Potency result was “inactive”. On to `Clc1cccc(C(c2ccc3nc[nH]c3c2)n2ccnc2)c1` (stereo unspecified), for which the Potency result is “inactive”. Under `Cc1ccc2c(Br)cc(Br)c(O)c2n1` stands “inactive”. Under `NC(N)=NN=C(/C=C/c1ccc([N+](=O)[O-])o1)/C=C/c1ccc([N+](=O)[O-])o1` stands 31.6 µM (active); under `CCN(CC)CCNC(=O)COc1ccc(OC)cc1`, “inactive”; under `CC(C)(C)NCC(O)COc1cccc2c1C[C@H](O)[C@H](O)C2` (stereo partly specified), “inactive”. Under `COc1cc(O)c(C(=O)c2ccccc2)cc1S(=O)(=O)O` stands “inactive”.
